Bioassay records: PubChem BioAssay, National Center for Advancing Translational Sciences (NCATS)
Rows were chosen to be rich in hits. Some 10% of all compounds tested hit in one or more screens of this group.
HP1b binding inh: blocks HP1-beta chromodomain binding to methylated histone tails. P83916. AlphaScreen HP1-beta / biotin-H3K9me3 peptide binding. Potency, µM (series often up to 114 µM), for inactives: top-dose activity change, negative = inhibition, most hits filed as inhibitors. 390,000 tested, 0.56% active. AID 540317; also: potency is read from the fitted curve at half-maximal effect; nearly all actives have a fitted effect of over 70% in size
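HP1-beta protein (50 nM final) preincubated 30 min at room temperature with biotinylated H3(1-18)K9me3 peptide (50 nM) in PBS pH 7.4, 0.01% Tween-20, then compound added for 30 min. AlphaScreen streptavidin donor/nickel chelate acceptor beads (10 ug/mL final), 30 min dark, luminescence read.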
Six1-Eya2 inh: Six1/Eya2 interaction inhibition; Q15475+O00167; AlphaScreen GST-Six1/His-Eya2 binding, biochemical; stronger effect = lower value; activity change, % (concentration not given with the values); 360,000 tested, 0.56% active; in the data active = activity change below about -65%; inconclusive = mostly about -30% to -63%; also: % is scaled to controls: 0 for no effect and ±100 for the full control effect
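Compounds are tested against tagged Six1 and Eya2 proteins bridged by glutathione donor and nickel acceptor beads; after a one-hour incubation at 37 °C without light, AlphaScreen emission is recorded.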
BAZ2B inh: BAZ2B (human) inhibition | AlphaScreen BAZ2B-H3K14Ac peptide displacement | Potency, µM (top dose mostly 114 µM), for the others: at the top dose activity change, negative = inhibition, most hits filed as inhibitors | 360,000 tested, 4.4% active | AID 504333; also: potency is read from the fitted curve at half-maximal effect; % is scaled to controls: 0 for no effect and ±100 for the full control effect; nearly all actives have a fitted effect of over 60% in size
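BAZ2B 50 nM plus b-H3(5-23)K14Ac 50 nM, PBS pH 7.4/0.01% Tween-20, 30 min RT; compound added (max 110 uM), 30 min RT; streptavidin donor/Ni-chelate acceptor beads 10 ug/mL final, 20 min dark; AlphaScreen read.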
JMJD2A Tudor: JMJD2A Tudor domain (human) inhibition | O75164 | Potency, µM (top dose mostly 114 µM), for inactives: at the highest dose activity change, negative = inhibition, most hits filed as inhibitors | AID 504339 | 390,000 tested, 4.4% active | AlphaScreen JMJD2A-Tudor / H3K4me3 peptide binding; also: potency is read from the fitted curve at half-maximal effect; % is scaled to controls: 0 for no effect and ±100 for the full control effect; nearly all actives have a fitted effect of over 50% in size
CtBP-E1A inh: blocks the CtBP interaction with E1A; activity change, % (concentration not given with the values); 340,000 tested, 0.49% active; AlphaScreen GST-E1A/His-CtBP binding, 1536-well; stronger effect = lower value; in the data active = activity change below about -65%; inconclusive = mostly about -30% to -63%; also: % is scaled to controls: 0 for no effect and ±100 for the full control effect
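AlphaScreen with 125 nM GST-E1A and 125 nM His-CtBP (5X stocks) in Tris pH 8.0, 300 mM NaCl, BSA, Tween 20, TCEP. Compounds preincubated 2 h at 37 deg C, then glutathione donor/nickel acceptor beads added for 1 h at 37 deg C in dark.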
G9a inh: inhibitors of human histone lysine methyltransferase G9a; Potency, µM (highest dose often 102 µM), inactives show at the highest dose activity, negative = inhibition, actives largely listed as inhibitors; 350,000 tested, 8.8% active; Q96KQ7; G9a H3K9 monomethylation, AlphaScreen, 2 h; also: potency is read from the fitted curve at half-maximal effect; % is scaled to controls: 0 for no effect and ±100 for the full control effect; nearly all actives have a fitted effect of over 75% in size
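Compounds were preincubated with 20 nM G9a for 15 min, after which biotinylated H3K9 peptide (500 nM) and SAM (20 uM) started a 2 h room-temperature reaction. Monomethylated product was quantified by antibody-based AlphaScreen chemiluminescence.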
* marks the source's active call; other numbers are inactive results; ? = inconclusive; . = no result shown; ! = not confirmed by another sample; [ ] = dose if it differs, or a comment. Unless noted, calls follow the shape of the dose curve; as a rule, active = well fitted inhibition curve with a large enough effect; inconclusive = small, poorly fitted or top-dose-only effect; inactive = no such curve, though single readings can be large or run the other way.

SMILES	HP1b binding inh	Six1-Eya2 inh	BAZ2B inh	JMJD2A Tudor	CtBP-E1A inh	G9a inh
Cc1ccc(-c2nnn(CC(=O)Nc3nnc(C(C)C)s3)n2)cc1	0%	-2	0%	56µM*	9	-3%
COc1ccc(C(=O)Nc2cc(S(=O)(=O)c3ccc(Cl)cc3)c(O)c(C)c2C)cc1	36%	.	-15%	-5%	.	-3%[59 µM]
O=C(/C=C/c1ccc(Cl)cc1)Nc1nc(-c2cccs2)ns1	27%	.	-9%	-10%	.	-1%[59 µM]
COc1ccc(/C=C/C2=CC(C)(C)NC(=S)N2)cc1	14%	-5	-14%	-8%[57.1 µM]	-8	8.9µM*
CN(C)c1oc(-c2ccco2)nc1C#N	25%	-2	-4%	-14%	-5	5%[59 µM]
CCOc1cccc(/C=N/NC(=S)Nc2cc(S(=O)(=O)N3CCOCC3)ccc2N2CCOCC2)c1O	8%	-87*	?	?	-97*	10%[59 µM]
O=C(N[C@@H](Cc1ccccc1)C(=O)OCc1ccccc1)c1nc[nH]c1C(=O)N1CCNCC1	3%	-1	.	50µM*	-4	.
CC(C)(C)OC(=O)NCc1ccc(CNC(=O)c2nc[nH]c2C(=O)N2CCc3ccccc3C2)cc1	45%	-25	50µM*	-23%	-12	9%[2.33 µM]
CCCCNC(=O)CCCN1C(=O)CCn2nc(-c3cccn3C)cc21	-11%[57 µM]	.	-27%	-31%	.	4%[59 µM]
CCN(CCCNC(=O)CC(C(=O)N1CCc2ccccc21)n1ccnc1)c1cccc(C)c1 (stereo not drawn)	-34%	-26	37%	50µM*	-27	?
COc1ccc(C(=O)NNC(=O)C2=NN(c3ccccc3)C(=O)CC2)cc1	68%	2	7%	-11%	3	.
COc1ccc(CNC(=O)CCCN2C(=O)CCn3nc(-c4cn(C)c5ccccc45)cc32)cc1	20%[57 µM]	.	-12%	-16%	.	8%[59 µM]
Cc1cc(C)c(OCC(=O)N(C)CC(=O)Nc2ccc(N3CCOCC3)cc2)c(C)c1	10%	-4	-34%	-19%	4	?
COc1ccc(NC(=O)CCS(=O)(=O)c2cc3c4c(c2)CCN4C(=O)CC3)c(OC)c1	4%	.	-30%	-16%	.	?
CCc1ccccc1NC(=O)c1sc2nc3n(c(=O)c2c1C)CCC3	28%	.	-31%	-23%	.	-29%[59 µM]
CC(C)(C)OC(=O)N1CC23CC(c4ccc(F)cc4)C(CC2S1(=O)=O)O3 (stereo not drawn)	21%	.	.	-8%	.	.
Cc1ccc(NC(=O)CNCc2ccc(Cl)cc2Cl)cc1S(=O)(=O)N(C)C	35µM*	-1	25µM*	20µM*	1	10µM*
CCOC(=O)C(=CNc1ncccc1C)C(=O)OCC	11%	3	2%	-3%	1	27%[59 µM]
CCCCNS(=O)(=O)c1ccc2nc(-c3cccnc3)cc(C(=O)NCCC)c2c1	14%	.	7%	7%	.	2%[59 µM]
CN(C)c1ccc(/C=N/NC(=O)c2sccc2-n2cccc2)cc1	17%	-5	-24%	-17%	21	28µM*
COc1ccc(C(=O)N2CCN(CCc3ccccn3)CC2)cc1	41%	3	?	-5%	-5	0%
CCOc1cc(C(=S)N2CCOCC2)ccc1OS(=O)(=O)c1ccccc1	28%	-2	-9%	-19%	-6	-6%[59 µM]
O=[S+]([O-])(c1ccc(-c2ccccc2)cc1)N1CCN([S+](=O)([O-])c2ccc3c(c2)OCCO3)CC1	.	.	.	-14%	.	.
Cc1ccc(NC(=O)C(OC(=O)c2cc(C)oc2C)c2ccccc2)cc1 (stereo not drawn)	17%	-4	-5%	-9%	-3	79µM*
Cc1ccc2[nH]c(CSc3nnc(NC(=O)c4ccccc4F)s3)cc(=O)c2c1	21%[57 µM]	.	5%	-8%	.	-14%[59 µM]
SMILES	HP1b binding inh	Six1-Eya2 inh	BAZ2B inh	JMJD2A Tudor	CtBP-E1A inh	G9a inh
CC/C=C\C/C=C\C/C=C\CCCCCCCC(=O)O	11%	-7	-5%	-27%	0	18µM*!
Cc1cc(O)c(C(c2cccc(F)c2)N2CCC(C)CC2)c(=O)n1Cc1ccco1 (stereo not drawn)	15%[57 µM]	.	-13%	-29%	.	-42%[59 µM]
Cc1ccccc1NC(=O)Cc1nc(COC(=O)c2ccccn2)cs1	20%	-5	9%	1%	2	50µM*
CCOC(=O)COc1ccc([N+](=O)[O-])cc1-c1ccnc2cc(-c3ccc(Cl)cc3)nn12	8%	.	-13%	-10%	.	8%[59 µM]
COc1cc(S(=O)(=O)N2CCN(Cc3ccccc3)CC2)ccc1Br	18%	0	4%	-11%	-6	45µM*
CCOc1ccc(NC(=O)CCNS(=O)(=O)c2ccc3c(c2)CCCC(=O)N3)cc1	-10%	.	4%[57.1 µM]	-12%	.	-10%[59 µM]
COc1ccccc1CC(=O)OCC(=O)N1CCN(c2ccc(F)cc2)CC1	38%	-3	.	-17%	.	.
Cc1cccn2cc(CSc3nnc(Nc4ccc(C(C)C)cc4)s3)nc12	14%	-6	-37%	-29%	-1	40µM*
O=C(Nc1ccc(C(F)(F)F)cc1)c1cc(S(=O)(=O)NC2CCCCCC2)ccc1F	8%	.	3%	-23%	.	7%[59 µM]
CCOC(=O)c1[nH]c(C)c(/C(O)=C2\C(=O)C(=O)N(CCN(C)C)C2c2ccc(C)o2)c1C (stereo not drawn)	6%	0	-35%	?	2	40µM*
C#CCOCCOCCOCCNc1nc(N2CCOCC2)nc(N2CCN(C(=O)[C@H](CO)n3cc([C@@H](N)C(C)C)nn3)CC2)n1	37%	-2	.	-11%	5	.
COc1ccc(C(=O)C(OC(=O)CNC(=O)c2ccco2)c2ccccc2)cc1 (stereo not drawn)	8%	3	-38%[57.1 µM]	-16%	0	50µM*
O=c1/c(=C\c2ccc(O)cc2)sc2n1C(c1ccccc1)C(c1ccccc1)=NN=2 (stereo not drawn)	-6%	-23	-31%[57.1 µM]	-30%	-15	45µM*
CCN1C(=O)C(NC(C)=O)c2cc(Br)ccc21 (stereo not drawn)	32%	2	3%	-5%	10	-22%[59 µM]
O=C(Cc1nnc(-c2nc3ccccc3[nH]2)o1)Nc1cc(C(F)(F)F)ccc1Cl	.	.	.	-10%	.	.
O=C1c2ccccc2C(=O)N1c1ccc2ccccc2n1	.	.	.	-12%	.	.
Cc1ccc(S(=O)(=O)NCCCn2ccnc2)cc1	14%	4	?	-14%	-11	-17%[59 µM]
O=C(CCCN1C(=O)c2cccnc2C1=O)Nc1ccc(F)cc1Cl	21%	-4	-14%	-12%	-6	18%
